This is a sample that favours compounds with a hit; in the whole collection about 14% have one here.
LmPK inh = LmPK (Leishmania mexicana) enzyme inhibition. AID 1721. Potency, µM (series often up to 57.5 µM), without a hit: at the highest dose activity change, negative = inhibition, usual class: inhibitors. hit rate 0.37% among 290,000. Q27686. purified LmPK, Kinase-Glo ATP luminescence, 1 h; further: potency means the concentration at half of the fitted maximal effect; on the % scale 0 is the no-effect control and ±100 the full control effect
Target sequence (Q27686 whole entry, looked up): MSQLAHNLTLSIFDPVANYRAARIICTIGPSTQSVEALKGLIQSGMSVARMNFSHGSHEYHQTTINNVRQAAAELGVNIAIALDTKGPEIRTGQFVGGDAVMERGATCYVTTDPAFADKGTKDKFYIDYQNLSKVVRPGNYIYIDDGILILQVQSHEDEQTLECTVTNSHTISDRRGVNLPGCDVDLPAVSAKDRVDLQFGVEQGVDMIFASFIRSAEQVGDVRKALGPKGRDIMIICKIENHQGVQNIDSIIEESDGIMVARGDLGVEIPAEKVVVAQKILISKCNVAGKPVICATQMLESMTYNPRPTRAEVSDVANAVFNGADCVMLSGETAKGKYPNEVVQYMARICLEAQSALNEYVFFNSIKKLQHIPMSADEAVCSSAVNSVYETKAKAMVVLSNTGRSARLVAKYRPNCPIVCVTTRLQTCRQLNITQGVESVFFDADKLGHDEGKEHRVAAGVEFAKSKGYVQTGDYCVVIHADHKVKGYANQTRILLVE
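ATP generated from ADP (0.1 mM) and PEP (0.5 mM) by 0.1 nM LmPK over 1 h at room temperature (pH 7.2 imidazole buffer) was detected by coupled luciferase luminescence. Values were normalized to uninhibited and no-enzyme wells.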
FBPA Giardia inh = inhibitors of Giardia lamblia fructose-1,6-bisphosphate aldolase. Potency, µM (highest dose often 59.6 µM), without a hit: top-dose activity, negative = inhibition, most hits filed as inhibitors. purified Giardia FBPA. hit rate 0.71% among 290,000. A8B2U2. AID 2451; further: potency means the concentration at half of the fitted maximal effect; on the % scale 0 is the no-effect control and ±100 the full control effect; nearly all actives have a fitted effect of over 55% in size
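40 nM FBPA preincubated 10 min at RT with compound (up to 57.5 uM final), then substrate plus GAPDH/TPI/NAD/arsenate coupling and diaphorase/resazurin added. Fluorescence read after 20 min at RT, 525/598 nm.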
NS1 function inh = inhibitors of influenza NS1 protein function; Potency, µM (series often up to 46.1 µM), inactives show at the highest dose activity, positive = more growth; hit rate 0.4% among 270,000; calls by dose curve; further: potency means the concentration at half of the fitted maximal effect; actives are rising curves; nearly all actives have a fitted effect of over 50% in size
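Growth recovery, yeast-based: influenza A NS1 expressed in S. cerevisiae causes slow growth, and suppressors are detected by OD600. The parent strain without NS1 is used as positive control.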
Shiga inhibitor = inhibitors of Shiga toxin in Vero cells. Vero cells, Shiga toxin protein synthesis inhibition reporter. inhibition, % at 38.7 µM. hit rate 9.2% among 290,000. AID 2315; in the data active means inhibition mostly above about 28%, no sharp cut-off; inactive means mostly below about 43%; further: 0% is about no effect
Cycloheximide cs = affects cycloheximide protein synthesis inhibition readout, counter-screen; cell reporter, cycloheximide protein synthesis inhibition counterscreen; max response, %; hit rate 12% among 300,000; AID 2314; in the data active means max response mostly above about 13%, no sharp cut-off; inactive means mostly below about 14%; further: read at 38.3 µM for the half of the compounds with a filed dose; 0% is about no effect
* hit, by the source's call; ? = inconclusive; nt = no result given; + = active, no number; [ ] = remark or other dose. Unless noted, the call rests on the fitted dose curve; in most records, active means well fitted curve in the direction sought with a large enough effect; inconclusive means small, poorly fitted or top-dose-only effect, or another doubt; inactive means no such curve, though single readings can be large; an effect the other way counts as inactive or inconclusive.

SMILES	LmPK inh	FBPA Giardia inh	NS1 function inh	Shiga inhibitor	Cycloheximide cs
CC(c1ccon1)N(C)C(=O)c1ccc2nc(Cc3cccc(Cl)c3)oc2c1 (centres undefined)	2%	nt	1%	10	19
Cc1ccn(CCC(=O)N2CCc3ccccc32)n1	-6%	nt	-7%	26	25*
CCc1ccc(NCc2nc(-c3ccccc3)no2)cc1	2%	2%	-49%	47*	31*
O=C(O)c1ccc(NC(=S)NC2CCCCC2)cc1	0%	-11%	19%	10	7
Cc1ccn2cc(C34CC5CC(CC(C5)C3)C4)nc2c1	0%	1%	-8%	95*	35*
Cc1nc(-c2ccccc2)sc1C1(C)CC(c2c(Cl)cccc2Cl)=NO1 (centres undefined)	0%	-4%	?	53*	20*
Cc1ccc(OCC(=O)NCCCNC(=O)c2ccncc2)cc1	2%	-8%	2%	-8	6
COc1cccc(CN2CCC(C(=O)Nc3ccc(-c4cccc(C)c4)cc3)CC2)c1O	-9%	11%	1%	-1	-2
CCOC(=O)NC(=O)CSc1nc(C)cc(C(F)(F)F)c1C#N	-5%	6%	-1%	84*	31*
Cc1ccc(-c2noc(-c3ccoc3C)n2)cc1	-27%	-7%	4%	83*	49*
CC(C(=O)Nc1ccc(OCc2ccccc2)cc1)N1CCCC1 (centres undefined)	-6%	-2%	nt	33*	28*
Cc1ccc(OCc2cc(C(=O)NC3CCOC3)no2)cc1C (centres undefined)	-1%	11%	-1%	25*	20*
NC(=O)C1CCN(CC(=O)Nc2ccc(S(=O)(=O)N3CCOCC3)cc2)CC1	1%	17%	-4%	-10	-5
CC(C)C(=O)Nc1ccc(-c2nc3cccnc3o2)cc1	-7%	6%	-12%	+	33*
O=C(COc1cccnc1[N+](=O)[O-])NCCc1ccc(F)cc1	2%	1%	6%	-11	2
Cc1nc(N)sc1C(=O)NN	4%	-15%	0%	82*	23*
O=C(Nc1cccc(C(F)(F)F)c1)C(=O)N1CCCCC1	6%	-2%	-1%	24	11*
Cn1c(COc2ccc(C(=O)O)cc2)nc2ccccc21	-10%	-1%	2%	-6	-5
COC(=O)C1=C[C@@H](C(=O)OC)[C@H]2C3=C(C(=O)[C@@]2(C)NC(=O)c2ccccc2)[C@H](C)C(C(=O)OC)=C(C(=O)OC)[C@@H]3C1	nt	4%	nt	-10	-4
COc1ccc(N2CC(C(=O)Nc3nc4ccc(F)cc4s3)CC2=O)c(OC)c1 (centres undefined)	-5%	-2%	-2%	-1	14
COc1ccc(C(=O)Nc2ccc(NC(=O)C3CC3)cn2)cc1	-7%	?	-11%	34	13
Cc1ccc2nc(SCC(=O)O)nc(C)c2c1	?	-4%	0%	-21	-2
COc1ccc(-c2cc3ncc(-c4ccccc4)c(N)n3n2)cc1	16µM*	-8%	-2%	61*	36*
O=C(NCCc1ccccc1)C1CCC(=O)N(Cc2cccc(C(F)(F)F)c2)C1 (centres undefined)	-2%	nt	11%	-3	20
O=C(COc1ccccc1)N/N=C/c1ccc2c(c1)OCO2	8%	1%	nt	24	6
SMILES	LmPK inh	FBPA Giardia inh	NS1 function inh	Shiga inhibitor	Cycloheximide cs
O=C(Nc1ccccc1)NC1CCCCC1	4%	-4%	-2%	49*	51*
Cc1ccc(CCNC(=O)C2CC(c3ccccc3[N+](=O)[O-])=NO2)cc1 (centres undefined)	0%	-3%	-4%	14	9
O=C(Nc1ccc2c(c1)OCO2)c1ccc(Cl)nc1	5%	-1%	-9%	65	17
C[C@H](CCC(=O)O)[C@H]1CC[C@]2(C)[C@@H]3C(=O)C[C@H]4C(C)(C)[C@@H](O)CC[C@]4(C)[C@H]3C(=O)C[C@@]12C	nt	nt	0%	nt	nt
COc1ccc(OC)c(C2c3[nH]c4ccccc4c3C[C@H]3C(=O)N(CCCOC(C)C)CC(=O)N23)c1 (some centres undefined)	0%	0%	10%	-10	-3
Fc1cc(F)cc(NC(=S)N2CCC(c3ccccc3)C2)c1 (centres undefined)	-3%	2%	nt	138*	41*
C/C(NC(=O)c1cccs1)=C1\C(=O)C[C@@H]2[C@H]1C2(C)C	9%	4%	-34%	29	15*
O=[N+]([O-])c1ccc2nc(-c3cccnc3)[nH]c2c1	-4%	-23%	3%	60	21*
COc1ccc(NC(=O)c2cc(F)cc(F)c2)cc1Cl	-1%	-1%	7%	82*	27*
O=C(c1ccc(Br)cc1)N1CCC(C(=O)N2CCN(c3ccccc3)CC2)CC1	-2%	nt	-7%	-7	-6
Nc1cc(C(F)(F)F)ccc1Nc1ccccc1	1%	-9%	nt	77*	28*
Cc1cccc(Oc2nc(-c3ccncc3)nc3ccccc23)c1	2%	1%	-32%	-13	1
COc1ccc(/C=C/C(=O)NC(=S)NCc2ccccc2)cc1OC	3%	-5%	0%	13	-4
COc1cc(/C=N/NC(=O)c2cncc(Br)c2)cc([N+](=O)[O-])c1O	-4%	16%	1%	2	0
Cc1cc(Nc2ccc(Cl)cc2)n2ncnc2n1	-3%	?	5%	-7	1
CCCCCC(=O)Nc1ccc2ccccc2c1	-2%	-27%	4%	61*	50*
COc1ccc(C(C(=O)NC2CCCCC2)N(C(=O)c2ccco2)c2ccccc2C(C)=O)cc1 (centres undefined)	-3%	nt	1%	-4	-5
CCC(C)c1ccccc1NC(=O)c1cc2cccc([N+](=O)[O-])c2[nH]1 (centres undefined)	0%	-10%	-87%	32	39*
CCOC(=O)CCNC(=O)Nc1cc2nc(C)n(Cc3cccc(Cl)c3)c2nc1C	1%	4%	5%	-5	-6
CC(OC(=O)CCOc1ccccc1)C(=O)Nc1ccc(Cl)cn1 (centres undefined)	0%	nt	-24%	-7	9
S=C(NCc1ccccc1)NC1CCCCC1	0%	0%	-7%	1	10
COCC(C)N=C1NN=C(c2cccs2)C(CC(=O)O)S1 (centres undefined)	1%	-17%	1%	-3	5
CCN(c1ccccc1)S(=O)(=O)c1ccc(OC)c(NC(=O)Cn2cnc3c2c(=O)n(C)c(=O)n3C)c1	1%	3%	nt	-22	6
Cn1c(=NC(=O)C2=NNC(=O)CC2)sc2ccccc21	0%	-1%	nt	45*	28*
CCCOc1ccc(C(=O)NCC(c2cccs2)N(C)C)cc1 (centres undefined)	-2%	1%	-6%	57	20*
SMILES	LmPK inh	FBPA Giardia inh	NS1 function inh	Shiga inhibitor	Cycloheximide cs
O=C(C1COc2ccccc2O1)N1CCc2ccccc21 (centres undefined)	2%	-4%	-1%	67*	68*
CSCC(=O)N1CCCC(CNC(=O)c2ccc(-c3ccccc3)cc2)C1 (centres undefined)	-4%	-10%	-4%	22	12*
O=C(N/N=C/c1ccc(Cl)cc1Cl)c1ccc2nc[nH]c2c1	9%	nt	-3%	53*	24*
CC(/C=C/c1ccccc1)=N/NC(=O)C(O)c1ccccc1 (centres undefined)	-3%	0%	-6%	45*	10
CC(C)=N[C@H](C(=O)O)C(C)(C)S	nt	nt	-4%	nt	nt
CCOCC(=O)Nc1ccc(Br)c(C)c1	-4%	-2%	2%	76*	32*
O=C(Nc1ccc2c(c1)CCC2)c1cccc(F)c1	?	-9%	-31%	113*	75*
CCOC(=O)CN1C(=O)CC(c2ccc([N+](=O)[O-])cc2)C1=O (centres undefined)	7%	-11%	26%	-4	-3
CCCOc1ccc(-c2cn3ccccc3n2)cc1[N+](=O)[O-]	-16%	-14%	3%	+	134*
CCN(CC)c1ccc(/C=N/NC(=O)c2ccco2)cc1	-13%	7%	-25%	53*	49*
CC1CC(C)CN(C(=O)CCNC(=O)Cn2ccc3ccccc3c2=O)C1 (centres undefined)	6%	-3%	8%	33	-5
Cc1ccc(C2CC(c3ccco3)=NN2S(C)(=O)=O)cc1 (centres undefined)	1%	-2%	7%	40*	28*

High-throughput results from PubChem.
